From PubChem BioAssay (NCATS) come the findings set out here.

As a reminder, the viability is a read-out of living cells in per cent, often relative to untreated cells.

Structures are written as SMILES. Results filed as inconclusive are left out. A number with no mark means an inactive call. Activity calls are given as the source filed them. Calls come from the whole dose curve; as a rule, active = well fitted cell-killing curve with a large enough effect; inconclusive = small, poorly fitted or top-dose-only effect, or effect the other way; inactive = no such curve, though single readings can be large or run the other way.
Potency is the fitted concentration of half-maximal effect.

The assay in a line: Quantitative High-Throughput drug screen in 47 multiple myeloma cell lines against the NCATS MIPE library collection: H1112_PLB cell viability assay (AID 1918967; note: nearly all actives have a fitted effect of over 30% in size). Conditions: H1112 myeloma cells viability, ATP luminescence, 48 h; series mostly up to 45.8 µM; viability: at the top concentration. In short, it runs like this:
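Myeloma cell lines, 500 cells per well, exposed to MIPE 4.0 library compounds for 48 h at 37C, 5% CO2. Viability from ATP by CellTiter-Glo luminescence; normalised to DMSO (100%) and media-only (0%) wells.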
Regarding `Cc1ccc2c(c1)c1c(n2CCc2ccc(C)nc2)CCN(C)C1`, the “viability” value is 85.1%. Still for that read-out and setting: the result for `CCCCn1c(=O)n(Cc2ccccc2F)c(=O)c2[nH]c(Cc3ccc(NC(C)=O)cc3)nc21` reads 81.4%. Regarding `CC(=O)Nc1cccc(-n2c(=O)n(C3CC3)c(=O)c3c(Nc4ccc(I)cc4F)n(C)c(=O)c(C)c32)c1`, the Potency was 0.0469 µM (active). Still for that read-out and setting: the result for `C[C@@H](NC(=O)c1ncnc(N)c1Cl)c1ncc(C(=O)Nc2cc(C(F)(F)F)c(Cl)cn2)s1` reads 16.6 µM (active). As to `CN(C)CCOc1cc(-c2cn[nH]c2)ccc1NC(=O)C1COc2ccccc2O1` (stereo not drawn), the “viability” value was 85.2%. Still for that read-out and setting: the same measure for `Cc1nc2c([nH]1)CCN(C(=O)c1ccc(NC(=O)c3ccccc3-c3ccccc3)cc1)c1ccccc1-2`: 83.4%. Take `Cc1c(C(=O)Nc2ccc(N3C[C@@H](C)O[C@@H](C)C3)nc2)cccc1-c1ccc(OC(F)(F)F)cc1`: the Potency is 7.43 µM (active). Still for that read-out and setting: the result for `O=C(CC12CC3CC(CC(C3)C1)C2)Nc1cccc2nc(NCCNCCO)ccc12` reads 7.43 µM (active).

Consider `CS(=O)(=O)c1ccc(C2=C(c3ccccc3)C(=O)OC2)cc1`, for which the “viability” value is 103%. Still for that read-out and setting: the same measure for `Cc1cnc(-c2cc(N3CCN(C(=O)CCS(C)(=O)=O)CC3)ncc2Cl)c(C)c1`: 94.2%; for `CN(C)c1nc(Cc2ccc(NC(=O)c3ccc(C(F)(F)F)cc3)cc2)nc(N(C)C)c1CC(=O)O`: 114%.

As to `Nc1ccc(-c2ccc3ncc4ccc(=O)n(-c5cccc(C(F)(F)F)c5)c4c3c2)cn1`, the Potency is 0.0469 µM (active). As to `Cc1ccccc1C(C(=O)NC1CCCCC1)N(C(=O)CNc1ccc(C#N)cc1)c1cccc(F)c1` (stereo not drawn), the “viability” value was 109%. Take `c1ccc(-c2oc3ncnc(NC[C@@H]4CCCO4)c3c2-c2ccccc2)cc1`: the “viability” value was 84.3%. Turning to `CC(C)CNc1ccnc(NCc2csc(-c3ccccc3)n2)n1`, the Potency is 6.62 µM (active). The same measure, in the same setting: the result for `CNC1CCC(N(Cc2cccc(-c3ccncc3)c2)C(=O)c2sc3ccccc3c2Cl)CC1` (stereo not drawn) reads 14.8 µM (active). As to `CCN1C[C@H](C)n2c(c(O)c3c(=O)n(Cc4ccc(F)c(Cl)c4)nc(C(=O)NC)c32)C1=O`, the “viability” value was 104%. For `CCc1cccc(CC)c1NC(=O)N1Cc2[nH]nc(NC(=O)c3ccc(N4CCN(C)CC4)cc3)c2C1`, the Potency was 20.9 µM (active). For the compound `CCCCC(F)(F)[C@@]1(O)CC[C@H]2[C@H](CC(=O)[C@@H]2CCCCCCC(=O)O)O1`, the “viability” value is 119%.

Consider `CC1(COc2ccc3c(c2)ncn3-c2ccc3cccc(N4CCC(N)CC4)c3n2)COC1`, for which the Potency is 0.0083 µM (active).

Take `CC(C)(C)c1nc(-c2cccc(NS(=O)(=O)c3c(F)cccc3F)c2F)c(-c2ccnc(N)n2)s1`: the Potency was 8.33 µM (active). Same read-out and setting: the result for `COc1cc2ncnc(Nc3cc(Br)c(O)c(Br)c3)c2cc1OC` reads 0.0418 µM (active); that for `COc1ccc(-c2ccc3ncc4c(c3c2)n(-c2ccc(N3CCNCC3)c(C(F)(F)F)c2)c(=O)n4C)cn1`, 0.0935 µM (active).
